Source: PubChem BioAssay
Active and inactive are the calls of the source.

Tests used:
[1] = tested on: PRMT1 (protein arginine N-methyltransferase 1); assay: PRMT1 binders on small-molecule microarrays, primary screen, biochemical, small-molecule microarray, 635 nm fluorescence (AID 1088); conditions: small-molecule microarray binding, higher = more signal;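 note: binding of Prmt1 protein to compounds spotted on small-molecule microarray slides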
[2] = yeast growth modulation, basal conditions, primary screen, YJM789 clinical isolate, OD600, 24 h (AID 1089);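 note: growth of clinical yeast isolate S. cerevisiae YJM 789 seeded 1000 cells per well; test concentration not given here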; conditions: S. cerevisiae YJM789 growth, higher = more signal, called active from +8 up or from −8 down
[3] = fission yeast growth modulation, primary screen, strain 972, OD600, 24 h, no modulator (AID 1090);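 note: basal condition with compound alone and no growth modifier present; test concentration not given here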; conditions: S. pombe 972 growth, higher = more signal, called active from +8 up or from −8 down
[4] = S. cerevisiae growth modulation with rapamycin, primary screen, strain BY4716, OD600, 96 h (AID 1091); conditions: higher = more signal, called active from +8 up or from −8 down; note: test concentration not given here
[5] = biological target: Torsin-1A-interacting protein 2 (Homo sapiens) (UniProt Q8NFQ8); assay: LULL1 binders on small-molecule microarray, primary screen, cell lysate, human LULL1 lysate, 635/667 nm fluorescence (AID 1092); conditions: hLULL1 lysate binding, 635 nm fluorescence, higher = more signal;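 note: probe is lysate of COS7 cells overexpressing human LULL1; score merges per-feature 667 nm fluorescence with signal-to-noise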
[6] = E. coli growth modulation, two-sided OD650, primary screen, E. coli filamentation project, strain DRC41, 24 h (AID 1093); conditions: OD650, 24 h, higher = more signal, called active from +8 up or from −8 down;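 note: MC1000 strain lacking acrAB efflux and sulA so SOS filamentation is blocked; test concentration not given here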
[7] = small-molecule microarray binders of probe aLefty2, primary screen, biochemical, biotinylated probe, 635/667 nm fluorescence (AID 1094); conditions: higher = more signal;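 note: score merges spot fluorescence near 667 nm with spot signal-to-noise ratio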
[8] = tested on: Noggin (protein binding on small-molecule microarray); assay: Noggin binders on small-molecule microarray, primary screen, biochemical, 635/667 nm fluorescence (AID 1095); conditions: 635 nm fluorescence, higher = more signal;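 note: score merges 667 nm feature fluorescence with signal to noise over triplicate slides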
[9] = biological target: Neurogenic locus notch homolog protein 3 (Homo sapiens) (UniProt Q9UM47); assay: NOTCH3 binders on small-molecule microarray, primary screen, biochemical, 635/667 nm fluorescence (AID 1096); conditions: NOTCH3 binding, 635 nm fluorescence, higher = more signal
[10] = small-molecule microarray binders of probe aEGFR, primary screen, biochemical, biotinylated probe, 635/667 nm fluorescence (AID 1097); conditions: higher = more signal;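 note: probe is a biotinylated anti-EGFR antibody binding compounds printed on slides; score combines fluorescence near 667 nm and signal to noise of each spot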

Sequence of Torsin-1A-interacting protein 2 (Homo sapiens) (Q8NFQ8 whole entry, looked up): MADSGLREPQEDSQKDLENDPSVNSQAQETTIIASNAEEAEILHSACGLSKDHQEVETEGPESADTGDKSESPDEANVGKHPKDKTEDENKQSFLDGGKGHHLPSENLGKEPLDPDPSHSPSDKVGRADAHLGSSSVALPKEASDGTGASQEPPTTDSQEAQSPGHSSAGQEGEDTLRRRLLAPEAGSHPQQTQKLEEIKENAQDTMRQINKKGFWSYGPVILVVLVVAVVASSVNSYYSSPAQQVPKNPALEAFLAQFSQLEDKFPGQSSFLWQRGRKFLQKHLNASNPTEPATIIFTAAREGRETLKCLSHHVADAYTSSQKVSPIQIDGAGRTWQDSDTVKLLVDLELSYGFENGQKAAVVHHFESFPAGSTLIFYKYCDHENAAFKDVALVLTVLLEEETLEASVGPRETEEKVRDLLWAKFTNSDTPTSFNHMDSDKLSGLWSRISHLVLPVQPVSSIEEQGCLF
Sequence of Neurogenic locus notch homolog protein 3 (Homo sapiens) (Q9UM47 whole entry, looked up): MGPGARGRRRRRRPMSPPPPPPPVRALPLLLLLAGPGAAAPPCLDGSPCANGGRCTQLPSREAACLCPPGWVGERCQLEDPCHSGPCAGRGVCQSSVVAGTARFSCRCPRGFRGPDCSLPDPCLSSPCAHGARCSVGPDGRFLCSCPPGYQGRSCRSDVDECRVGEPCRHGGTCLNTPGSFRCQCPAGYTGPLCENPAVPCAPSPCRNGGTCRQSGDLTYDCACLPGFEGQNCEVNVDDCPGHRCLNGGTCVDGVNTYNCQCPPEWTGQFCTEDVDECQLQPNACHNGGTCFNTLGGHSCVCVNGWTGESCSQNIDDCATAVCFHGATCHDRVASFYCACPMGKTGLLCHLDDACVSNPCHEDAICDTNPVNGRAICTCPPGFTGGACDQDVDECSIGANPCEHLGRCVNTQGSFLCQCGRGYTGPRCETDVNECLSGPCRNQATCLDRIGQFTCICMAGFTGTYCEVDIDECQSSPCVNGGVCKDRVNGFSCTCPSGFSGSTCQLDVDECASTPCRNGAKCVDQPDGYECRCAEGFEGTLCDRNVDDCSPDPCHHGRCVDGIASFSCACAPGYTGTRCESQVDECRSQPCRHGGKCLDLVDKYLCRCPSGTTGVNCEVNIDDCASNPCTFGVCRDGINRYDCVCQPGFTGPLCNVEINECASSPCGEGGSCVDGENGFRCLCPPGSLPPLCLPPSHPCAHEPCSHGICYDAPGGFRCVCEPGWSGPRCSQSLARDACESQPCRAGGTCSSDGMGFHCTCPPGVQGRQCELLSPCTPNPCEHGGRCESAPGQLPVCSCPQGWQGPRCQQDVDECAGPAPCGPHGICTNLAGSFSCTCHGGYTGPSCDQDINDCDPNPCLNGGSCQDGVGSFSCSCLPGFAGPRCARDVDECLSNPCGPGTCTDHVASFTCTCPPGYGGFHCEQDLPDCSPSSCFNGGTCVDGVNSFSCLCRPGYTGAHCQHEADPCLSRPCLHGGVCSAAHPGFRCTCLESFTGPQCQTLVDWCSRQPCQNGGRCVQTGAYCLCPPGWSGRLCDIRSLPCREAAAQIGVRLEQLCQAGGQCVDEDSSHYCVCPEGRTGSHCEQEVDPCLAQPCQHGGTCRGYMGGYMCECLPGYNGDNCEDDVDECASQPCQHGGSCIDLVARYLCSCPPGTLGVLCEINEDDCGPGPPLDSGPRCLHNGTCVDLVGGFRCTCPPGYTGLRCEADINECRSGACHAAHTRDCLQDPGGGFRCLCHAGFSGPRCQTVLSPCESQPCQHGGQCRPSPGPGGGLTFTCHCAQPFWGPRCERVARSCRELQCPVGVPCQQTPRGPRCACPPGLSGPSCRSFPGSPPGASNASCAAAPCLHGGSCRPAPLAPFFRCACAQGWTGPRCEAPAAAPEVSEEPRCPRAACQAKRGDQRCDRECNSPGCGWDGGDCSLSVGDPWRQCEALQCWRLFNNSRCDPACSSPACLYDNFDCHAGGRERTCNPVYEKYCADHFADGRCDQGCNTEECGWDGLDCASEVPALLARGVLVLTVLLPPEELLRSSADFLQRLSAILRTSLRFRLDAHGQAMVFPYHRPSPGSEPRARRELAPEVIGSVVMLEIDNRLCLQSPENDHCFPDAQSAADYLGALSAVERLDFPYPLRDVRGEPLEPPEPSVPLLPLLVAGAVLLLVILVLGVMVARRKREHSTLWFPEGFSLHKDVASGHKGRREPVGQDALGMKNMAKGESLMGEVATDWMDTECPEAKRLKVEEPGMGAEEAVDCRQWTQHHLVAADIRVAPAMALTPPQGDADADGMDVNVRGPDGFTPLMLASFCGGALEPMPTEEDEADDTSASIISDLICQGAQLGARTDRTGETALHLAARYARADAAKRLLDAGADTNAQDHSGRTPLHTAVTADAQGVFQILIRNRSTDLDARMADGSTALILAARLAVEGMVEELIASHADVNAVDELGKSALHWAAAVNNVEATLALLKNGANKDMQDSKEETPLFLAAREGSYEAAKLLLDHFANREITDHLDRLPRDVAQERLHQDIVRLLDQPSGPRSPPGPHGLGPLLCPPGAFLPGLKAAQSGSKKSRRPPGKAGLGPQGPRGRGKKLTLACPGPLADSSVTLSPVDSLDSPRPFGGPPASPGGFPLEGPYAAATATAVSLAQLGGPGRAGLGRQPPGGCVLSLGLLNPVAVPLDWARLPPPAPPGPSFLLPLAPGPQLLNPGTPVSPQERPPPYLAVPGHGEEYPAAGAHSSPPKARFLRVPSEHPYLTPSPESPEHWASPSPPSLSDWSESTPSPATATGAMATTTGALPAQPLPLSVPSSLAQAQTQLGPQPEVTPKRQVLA

SMILES | composite z-score [1] | z-score [2] | z-score [3] | z-score [4] | composite z-score [5] | z-score [6] | composite z-score [7] | composite z-score [8] | composite z-score [9] | composite z-score [10]
O=C1C2C=CC(C(O)c3ccc(Br)cc3)N(n3cnnc3)C2C(=O)N1Cc1ccccc1 (stereo not given) | 1.56 | -26.6 (active) | -16 (active) | 0.881 (inactive) | 2.83 | -0.415 (inactive) | 0.126 | 0.57 | 1.03 | 0.115
C=CCN1Cc2ccccc2C[C@]2(N=C(c3ccc(OCCCO)cc3)O[C@@H]2c2ccccc2)C1=O | 1.56 | -6.17 (inactive) | -9.52 (active) | 0.272 (inactive) | 3.27 | 1.49 (inactive) | 0.129 | 0.824 | 1.07 | -0.0455
C=C(C(=O)CC[C@@H](OC(=O)c1cccnc1)c1ccc(OCCO)cc1)C(C)C | 1.57 | -24.3 (active) | -20.5 (active) | -4.75 (inactive) | 0.111 | -0.808 (inactive) | -0.209 | 1.58 | 0.344 | -0.0972
